In PubChem BioAssay one finds composite z-score and z-score data, which are given here for five molecules.

Assay [1] deals with PRMT1 (protein arginine N-methyltransferase 1). Briefly: small molecules binding arginine methyltransferase PRMT1 – biochemical, small-molecule microarray, 635 nm fluorescence, primary screen (AID 1088).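 Note: binding of Prmt1 protein to compounds spotted on small-molecule microarray slides.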 The conditions noted are these: higher = more signal.
The nature of assay [2]: growth effects on S. cerevisiae YJM789 – YJM789 clinical isolate, OD600, 24 h, basal, primary screen (AID 1089).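 Note: growth of clinical yeast isolate S. cerevisiae YJM 789 seeded 1000 cells per well; test concentration not given here.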 The conditions noted are these: higher = more signal, called active from +8 up or from −8 down.
Assay [3] can be described thus: S. pombe growth modifiers, basal conditions – strain 972, OD600, 24 h, no modulator, primary screen (AID 1090).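 Note: basal condition with compound alone and no growth modifier present; test concentration not given here.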 The conditions noted are these: S. pombe 972 growth, higher = more signal, called active from +8 up or from −8 down.
A short description of assay [4]: budding yeast growth modifiers under rapamycin – strain BY4716, OD600, 96 h, primary screen (AID 1091). Note: test concentration not given here. The conditions noted are these: S. cerevisiae BY4716 + rapamycin, higher = more signal, called active from +8 up or from −8 down.
In assay [5] the target is Torsin-1A-interacting protein 2 (Homo sapiens) (UniProt Q8NFQ8). The experiment in a line: small molecules binding lysate-expressed LULL1 – cell lysate, human LULL1 lysate, 635/667 nm fluorescence, primary screen (AID 1092).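 Note: probe is lysate of COS7 cells overexpressing human LULL1; score merges per-feature 667 nm fluorescence with signal-to-noise.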 As to conditions: small-molecule microarray, hLULL1 lysate binding, 635 nm fluorescence; higher = more signal.
Chain of Torsin-1A-interacting protein 2 (Homo sapiens) (Q8NFQ8 whole entry, looked up): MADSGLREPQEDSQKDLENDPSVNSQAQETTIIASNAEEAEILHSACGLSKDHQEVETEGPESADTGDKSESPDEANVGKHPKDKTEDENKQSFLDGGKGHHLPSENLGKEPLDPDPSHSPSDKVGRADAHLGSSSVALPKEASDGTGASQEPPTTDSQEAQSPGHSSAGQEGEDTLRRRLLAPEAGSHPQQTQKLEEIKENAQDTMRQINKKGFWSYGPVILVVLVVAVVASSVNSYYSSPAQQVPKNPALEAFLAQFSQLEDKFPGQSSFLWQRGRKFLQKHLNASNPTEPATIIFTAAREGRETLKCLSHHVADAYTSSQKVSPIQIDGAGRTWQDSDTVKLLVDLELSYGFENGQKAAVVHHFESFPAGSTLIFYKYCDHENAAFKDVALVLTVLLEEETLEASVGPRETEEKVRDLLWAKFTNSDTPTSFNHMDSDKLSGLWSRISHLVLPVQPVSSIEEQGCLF
Assay [6] can be described thus: optical density change of DRC41 E. coli – strain DRC41, OD650, 24 h, E. coli filamentation project, primary screen (AID 1093).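 Note: MC1000 strain lacking acrAB efflux and sulA so SOS filamentation is blocked; test concentration not given here.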 As to conditions: E. coli DRC41 growth, higher = more signal, called active from +8 up or from −8 down.
Assay [7] is described as follows: probe aLefty2 binding to arrayed compounds – biochemical, biotinylated probe, 635/667 nm fluorescence, primary screen (AID 1094).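 Note: score merges spot fluorescence near 667 nm with spot signal-to-noise ratio.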 As to conditions: small-molecule microarray, higher = more signal.
Assay [8] relates to Noggin (protein binding on small-molecule microarray). The experiment in a line: small molecules binding Noggin protein – biochemical, 635/667 nm fluorescence, primary screen (AID 1095).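 Note: score merges 667 nm feature fluorescence with signal to noise over triplicate slides.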 As to conditions: 635 nm fluorescence, higher = more signal.
The target in assay [9] is Neurogenic locus notch homolog protein 3 (Homo sapiens) (UniProt Q9UM47). The experiment in a line: small molecules binding NOTCH3 protein – biochemical, 635/667 nm fluorescence, primary screen (AID 1096). As to conditions: small-molecule microarray, 635 nm fluorescence, higher = more signal.
Chain of Neurogenic locus notch homolog protein 3 (Homo sapiens) (Q9UM47 whole entry, looked up): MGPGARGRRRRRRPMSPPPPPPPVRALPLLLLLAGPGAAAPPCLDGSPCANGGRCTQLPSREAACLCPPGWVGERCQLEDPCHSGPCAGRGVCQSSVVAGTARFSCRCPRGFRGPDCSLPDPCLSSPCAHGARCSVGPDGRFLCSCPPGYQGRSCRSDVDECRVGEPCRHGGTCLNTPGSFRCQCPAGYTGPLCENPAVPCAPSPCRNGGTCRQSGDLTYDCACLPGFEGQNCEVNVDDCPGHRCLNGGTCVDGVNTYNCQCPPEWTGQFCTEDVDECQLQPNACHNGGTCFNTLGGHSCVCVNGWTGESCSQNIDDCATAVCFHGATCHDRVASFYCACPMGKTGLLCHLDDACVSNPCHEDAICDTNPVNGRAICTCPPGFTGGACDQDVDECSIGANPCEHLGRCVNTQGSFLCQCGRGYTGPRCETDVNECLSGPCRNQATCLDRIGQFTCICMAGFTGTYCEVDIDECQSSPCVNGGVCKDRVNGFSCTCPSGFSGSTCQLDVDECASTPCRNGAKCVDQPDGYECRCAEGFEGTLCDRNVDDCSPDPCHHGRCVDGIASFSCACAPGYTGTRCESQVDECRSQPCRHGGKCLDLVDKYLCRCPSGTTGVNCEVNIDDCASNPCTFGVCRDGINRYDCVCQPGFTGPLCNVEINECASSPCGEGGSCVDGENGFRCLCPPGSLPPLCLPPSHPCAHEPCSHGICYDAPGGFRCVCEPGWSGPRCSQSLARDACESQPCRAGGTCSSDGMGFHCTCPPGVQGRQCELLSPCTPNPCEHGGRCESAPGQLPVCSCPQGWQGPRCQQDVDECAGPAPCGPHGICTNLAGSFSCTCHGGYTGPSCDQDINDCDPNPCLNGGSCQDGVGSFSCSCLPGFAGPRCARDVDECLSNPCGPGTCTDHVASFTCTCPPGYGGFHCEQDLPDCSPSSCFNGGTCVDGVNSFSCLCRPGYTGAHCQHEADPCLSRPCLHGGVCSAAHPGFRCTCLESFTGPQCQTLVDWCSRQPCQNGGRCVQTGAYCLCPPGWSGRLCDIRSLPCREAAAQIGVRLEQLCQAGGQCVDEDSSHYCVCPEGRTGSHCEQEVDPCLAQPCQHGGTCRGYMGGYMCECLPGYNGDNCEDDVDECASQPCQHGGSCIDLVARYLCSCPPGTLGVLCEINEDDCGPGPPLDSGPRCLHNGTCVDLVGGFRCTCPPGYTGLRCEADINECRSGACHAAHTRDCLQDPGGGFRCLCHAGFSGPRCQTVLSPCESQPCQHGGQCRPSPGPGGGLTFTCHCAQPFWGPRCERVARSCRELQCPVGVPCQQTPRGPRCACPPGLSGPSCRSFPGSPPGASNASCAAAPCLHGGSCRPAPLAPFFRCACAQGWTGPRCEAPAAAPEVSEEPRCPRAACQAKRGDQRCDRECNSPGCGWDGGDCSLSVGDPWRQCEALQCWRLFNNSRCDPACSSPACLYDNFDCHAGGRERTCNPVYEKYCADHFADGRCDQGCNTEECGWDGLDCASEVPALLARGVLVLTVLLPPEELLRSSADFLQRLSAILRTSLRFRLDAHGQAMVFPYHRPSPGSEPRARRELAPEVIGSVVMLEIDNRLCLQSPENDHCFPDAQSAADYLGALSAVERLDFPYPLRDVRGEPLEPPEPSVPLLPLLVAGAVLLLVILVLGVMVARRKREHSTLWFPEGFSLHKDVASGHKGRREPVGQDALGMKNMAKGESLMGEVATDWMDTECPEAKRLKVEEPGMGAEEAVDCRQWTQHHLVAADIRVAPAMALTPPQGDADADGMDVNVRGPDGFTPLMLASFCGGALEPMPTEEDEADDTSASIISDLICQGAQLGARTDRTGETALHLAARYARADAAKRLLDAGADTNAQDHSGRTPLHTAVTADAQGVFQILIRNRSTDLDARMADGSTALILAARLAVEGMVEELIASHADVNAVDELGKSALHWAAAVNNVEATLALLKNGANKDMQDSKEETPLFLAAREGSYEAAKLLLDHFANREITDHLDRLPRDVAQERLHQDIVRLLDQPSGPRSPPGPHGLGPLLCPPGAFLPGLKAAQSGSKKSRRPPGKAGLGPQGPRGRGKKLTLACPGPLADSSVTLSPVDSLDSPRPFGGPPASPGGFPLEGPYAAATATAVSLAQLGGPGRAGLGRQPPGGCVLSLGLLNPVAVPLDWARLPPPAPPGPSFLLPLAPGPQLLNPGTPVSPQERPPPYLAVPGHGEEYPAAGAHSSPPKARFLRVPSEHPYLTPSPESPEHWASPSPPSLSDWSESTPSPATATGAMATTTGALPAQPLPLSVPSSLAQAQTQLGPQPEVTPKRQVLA
A short description of assay [10]: probe aEGFR binding to arrayed compounds – biochemical, biotinylated probe, 635/667 nm fluorescence, primary screen (AID 1097).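 Note: probe is a biotinylated anti-EGFR antibody binding compounds printed on slides; score combines fluorescence near 667 nm and signal to noise of each spot.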 The conditions noted are these: small-molecule microarray, higher = more signal.
Assay [11] has as its system Plasmodium falciparum Sir2 (PF13_0152, Sir2A). The experiment in a line: Plasmodium falciparum Sir2A binding compounds – biochemical, small-molecule microarray, 635 nm fluorescence, primary screen (AID 1098).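 Note: score merges spot fluorescence intensity with its signal-to-noise ratio.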 The conditions noted are these: fluorescence 635 nm, higher = more signal.
A short description of assay [12]: probe aDKK1 binding to arrayed compounds – biochemical, biotinylated probe, 635/667 nm fluorescence, primary screen (AID 1099).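 Note: score merges 667nm spot fluorescence with signal to noise across triplicate slides; reference of the scale not given here.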 The conditions noted are these: small-molecule microarray, higher = more signal.
The nature of assay [13]: probe aCHRDL2 binding to arrayed compounds – biochemical, biotinylated probe, 635/667 nm fluorescence, primary screen (AID 1100). The conditions noted are these: small-molecule microarray, higher = more signal.
Assay [14] can be described thus: change in splice reporter luminescence, either direction, cell-based, HEK293, spliceosome inhibition project, primary screen (AID 1101).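 Note: HEK293 cells carrying a splicing-competent luciferase reporter gene; test concentration not given here.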 As to conditions: HEK293 splicing luciferase reporter, 24 h, higher = more signal, called active from +8 up or from −8 down. In general terms: Reporter assays use an easily measured gene product as a stand-in for the process of interest.

The target of assay [15] is Fibroblast growth factor 10 (Homo sapiens) (UniProt O15520). Briefly: compounds binding fibroblast growth factor 10 – biochemical, small-molecule microarray, 635 nm fluorescence, primary screen (AID 1102). As to conditions: FGF10 binding, fluorescence 635 nm, higher = more signal.
Chain of Fibroblast growth factor 10 (Homo sapiens) (O15520 whole entry, looked up): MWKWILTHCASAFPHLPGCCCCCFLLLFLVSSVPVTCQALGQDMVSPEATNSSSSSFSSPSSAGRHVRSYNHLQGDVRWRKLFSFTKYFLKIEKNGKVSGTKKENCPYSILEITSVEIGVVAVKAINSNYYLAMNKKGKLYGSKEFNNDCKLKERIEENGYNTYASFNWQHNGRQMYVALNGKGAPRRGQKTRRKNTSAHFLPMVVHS
The test system of assay [16] is glycogen synthase kinase-3 (GSK3A per assay name; protocol says GSK3B). Briefly: compounds binding glycogen synthase kinase-3 – biochemical, small-molecule microarray, 635 nm fluorescence, GSK3A, primary screen (AID 1103). Note: the record names both GSK3A and GSK3B. As to conditions: fluorescence 635 nm, higher = more signal.
In assay [17] the target is Epidermal growth factor receptor (Homo sapiens) (UniProt P00533). Briefly: compounds binding epidermal growth factor receptor – biochemical, small-molecule microarray, 635 nm fluorescence, primary screen (AID 1104).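 Note: score merges 667 nm emission intensity with spot signal to noise over triplicate slides.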 As to conditions: EGFR binding, higher = more signal.
Chain of Epidermal growth factor receptor (Homo sapiens) (P00533 whole entry, looked up): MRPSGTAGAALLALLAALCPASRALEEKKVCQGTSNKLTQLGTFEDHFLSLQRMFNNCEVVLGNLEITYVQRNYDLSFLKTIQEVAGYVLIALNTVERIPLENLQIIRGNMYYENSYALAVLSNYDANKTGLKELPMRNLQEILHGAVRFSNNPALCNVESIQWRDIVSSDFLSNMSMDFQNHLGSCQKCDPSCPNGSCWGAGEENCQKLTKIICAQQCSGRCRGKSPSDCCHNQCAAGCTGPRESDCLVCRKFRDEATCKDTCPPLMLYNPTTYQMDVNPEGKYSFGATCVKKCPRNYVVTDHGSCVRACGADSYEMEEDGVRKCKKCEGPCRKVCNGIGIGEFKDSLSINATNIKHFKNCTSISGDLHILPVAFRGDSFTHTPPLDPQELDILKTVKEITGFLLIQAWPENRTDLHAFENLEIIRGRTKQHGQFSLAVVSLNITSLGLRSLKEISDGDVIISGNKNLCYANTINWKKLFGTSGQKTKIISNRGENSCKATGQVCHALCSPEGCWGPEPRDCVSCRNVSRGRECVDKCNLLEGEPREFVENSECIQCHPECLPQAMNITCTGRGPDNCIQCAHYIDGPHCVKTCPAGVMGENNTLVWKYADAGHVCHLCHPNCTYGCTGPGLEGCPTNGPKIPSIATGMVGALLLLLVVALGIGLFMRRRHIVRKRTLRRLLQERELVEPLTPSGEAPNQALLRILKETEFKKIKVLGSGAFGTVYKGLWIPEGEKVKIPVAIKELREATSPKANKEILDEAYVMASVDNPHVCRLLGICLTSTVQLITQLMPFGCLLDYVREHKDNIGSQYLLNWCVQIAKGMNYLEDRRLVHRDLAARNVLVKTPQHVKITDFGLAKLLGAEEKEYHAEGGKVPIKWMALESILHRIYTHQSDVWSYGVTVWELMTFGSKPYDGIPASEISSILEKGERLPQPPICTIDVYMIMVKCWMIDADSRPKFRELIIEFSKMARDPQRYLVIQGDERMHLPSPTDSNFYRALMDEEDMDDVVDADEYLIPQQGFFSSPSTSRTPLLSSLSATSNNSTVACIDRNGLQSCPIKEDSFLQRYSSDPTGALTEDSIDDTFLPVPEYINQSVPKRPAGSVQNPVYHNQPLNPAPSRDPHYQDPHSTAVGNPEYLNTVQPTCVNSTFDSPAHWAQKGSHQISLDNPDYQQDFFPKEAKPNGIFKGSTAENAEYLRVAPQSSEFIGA
For assay [18], the target named is Follistatin-related protein 3 (Homo sapiens) (UniProt O95633). The experiment in a line: compounds binding follistatin-related protein 3 – biochemical, small-molecule microarray, 635 nm fluorescence, primary screen (AID 1105).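 Note: score merges emission near 667 nm and signal to noise per printed spot across three slides.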 The conditions noted are these: FSTL3 binding, higher = more signal.
Chain of Follistatin-related protein 3 (Homo sapiens) (O95633 whole entry, looked up): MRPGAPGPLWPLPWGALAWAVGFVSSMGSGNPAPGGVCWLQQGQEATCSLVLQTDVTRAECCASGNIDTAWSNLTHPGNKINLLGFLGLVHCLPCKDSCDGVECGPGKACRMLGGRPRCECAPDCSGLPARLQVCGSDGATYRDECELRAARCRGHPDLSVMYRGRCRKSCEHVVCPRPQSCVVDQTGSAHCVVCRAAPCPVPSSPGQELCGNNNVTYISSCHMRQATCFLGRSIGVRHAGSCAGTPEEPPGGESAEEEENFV
The target of assay [19] is Dickkopf-related protein 1 (Homo sapiens) (UniProt O94907). Briefly: small molecules binding DKK1 protein – biochemical, small-molecule microarray, 635 nm fluorescence scan, primary screen (AID 1106).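 Note: score merges emission near 667 nm with signal to noise over three replicate slides.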 As to conditions: higher = more signal.
Chain of Dickkopf-related protein 1 (Homo sapiens) (O94907 whole entry, looked up): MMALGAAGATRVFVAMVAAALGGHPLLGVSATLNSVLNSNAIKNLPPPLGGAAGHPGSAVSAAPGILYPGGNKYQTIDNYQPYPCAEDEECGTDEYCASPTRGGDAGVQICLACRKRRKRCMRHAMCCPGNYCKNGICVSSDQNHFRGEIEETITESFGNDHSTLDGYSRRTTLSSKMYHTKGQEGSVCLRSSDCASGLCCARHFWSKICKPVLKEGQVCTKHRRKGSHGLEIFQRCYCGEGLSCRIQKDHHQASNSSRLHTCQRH
Assay [20] relates to Inhibin beta A chain (activin A). Briefly: small molecules binding activin A – biochemical, small-molecule microarray, 635 nm fluorescence scan, primary screen (AID 1107).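 Note: mouse activin A protein probed at 4.33 µg/mL on printed slides; score merges bound-protein fluorescence near 667 nm with spot signal-to-noise.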 The conditions noted are these: INHBA, higher = more signal.

Active and inactive are the calls of the source.

With `CC(CCN1CCCCc2nc(C)c(C)cc21)=NO[C@H](C)c1cn([C@@H]2COC[C@H]2O)nn1`, the composite z-score in assay [1] is 1.19; in assay [5] it was 0.967; in [7] it was 0.0636; in assay [8], 1.51; in assay [9] it was 0.486; in assay [10] it was 0.267. Besides, the composite z-score in assay [11] is 0.742; in assay [12], -0.404; in assay [13], -0.961; in assay [15], 1.23; in [16] it was 1.16; in assay [17], 1.61. Further, the values for the composite z-score in assay [18], in [19] and in [20] were 1.43, 2.15 and 1.21, respectively. Also, the z-score in [2] was 0.565 (inactive); in assay [3], 1.07 (inactive); in assay [4], 0.601 (inactive); in [6] it was 0.681 (inactive); in [14], 1.09 (inactive).
Regarding `O=C1[C@H]2[C@H]3[C@H](O)[C@H](O)CC(=NOC[C@@H](O)COCc4ccco4)[C@@H]3CC[C@H]2C(=O)N1C1CCCCC1`, the composite z-score in assay [1] is 1.39; in assay [5], 1.25; in [7], -0.061; in [8], 1.75; in [9], 0.437; in assay [10], 0.0583. Moreover, the composite z-score in [11] is 0.225; in [12], -0.401; in assay [13], -1.26; in assay [15], -0.102; in assay [16], 1.04; in [17], 0.783. Also, the values for the composite z-score in [18], in assay [19] and in assay [20] were 1.36, 1.46 and 1.23, respectively. Besides, the z-score in assay [2] was 1.61 (inactive); in [3] it was -0.0798 (inactive); in [4], -0.133 (inactive); in assay [6], 0.61 (inactive); in [14], 0.76 (inactive).
On to `CCN1C(C)=C(C(=O)OC)[C@@H](c2ccccc2)N2C(=O)[C@](O)(C(=O)OC)CC(C(C)=O)=C12`, for which the composite z-score in assay [1] was 0.0774; in [5], -0.25; in assay [7] it was -0.313; in assay [8], 0.768; in assay [9] it was 0.534; in assay [10] it was -0.0957. For the same molecule, the composite z-score in assay [11] is -0.166; in assay [12], -0.324; in assay [13] it was -0.745; in assay [15], 0.302; in assay [16], 0.489; in assay [17] it was 0.633. Moreover, the composite z-score in assay [18] was determined as 0.557; in assay [19], 0.514; in [20], 0.423. Also, the z-score is 0.02 (inactive) in assay [2]; -1.13 (inactive) in assay [3]; 0.712 (inactive) in assay [4]; 0.302 (inactive) in assay [6]; 0.15 (inactive) in assay [14].
Turning to `CCOC(=O)CCN1C(=O)[C@H]2[C@H]3[C@H](O)[C@H](O)CC(=NO[C@@H]4O[C@H](CO)[C@@H](O)[C@H](O)[C@H]4O)[C@H]3CC[C@H]2C1=O`, the composite z-score is -0.145 in assay [1]; 0.211 in assay [5]; 0.0008 in assay [7]; 0.404 in assay [8]; 0.195 in assay [9]; -0.115 in [10]. For the same molecule, the composite z-score in assay [11] is 0.29; in [12], 0.198; in assay [13], -0.141; in [15], 0.655; in assay [16], 0.822; in assay [17] it was 0.563. For the same molecule, the composite z-score in assay [18] amounted to 0.231; in assay [19], 0.315; in [20] it was 0.401. For the same molecule, the z-score in assay [2] is -0.703 (inactive); in [3], 0.354 (inactive); in [4], -0.387 (inactive); in assay [6], 0.389 (inactive); in assay [14] it was -0.265 (inactive).
Turning to `COC(=O)[C@H](C)NC(=O)CCC1CC(OC(=O)NCCc2ccc(F)cc2)CC2(CCCC(COC(=O)NCCOc3ccccc3)O2)O1` (stereo not given in full), the composite z-score in [1] was 1.46; in assay [5], 2.64; in [7], -0.0073; in [8], 0.724; in assay [9], 1.06; in [10] it was -0.106. Besides, the composite z-score in [11] is 0.612; in assay [12], -0.244; in assay [13] it was -0.224; in [15], 0.762; in assay [16], 1.01; in [17] it was 0.538. For the same molecule, the composite z-score in assay [18] is 0.781; in assay [19], 0.652; in assay [20], -0.455. Further, the z-score in assay [2] was -0.233 (inactive); in assay [3], 0.927 (inactive); in assay [4] it was 1.12 (inactive); in assay [6], 0.219 (inactive); in assay [14], 0.587 (inactive).
